# Measured values taken from the supplement of paper PMC3545927.
# The list shows a part of the results. The hit rate among all sequences tested is not known here.
# Biological target: furin, P09958
# Test: furin cleavage Z-score vs untreated control; higher = more cleavage, active = 3.5 or more, inactive = 1 or less, 8 variable residues between constant flanks
# Procedure, shortened: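 Furin cleavage was scored on 8-mer peptides joined to a cDNA oligonucleotide and bound to magnetic beads at the N-terminus. Digestion with purified furin (1:10 enzyme:substrate, 0.01 ml, 50 mM HEPES pH 7.5, CaCl2, NaCl) lasted 7.5, 15 or 30 min. Freed DNA was tagged with adapters by PCR, sequenced and counted; the cleavage Z-score is the lowess-adjusted log count versus furin-free reactions, scaled by median absolute deviation.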
# Sequence of furin, P09958 (P09958 whole entry): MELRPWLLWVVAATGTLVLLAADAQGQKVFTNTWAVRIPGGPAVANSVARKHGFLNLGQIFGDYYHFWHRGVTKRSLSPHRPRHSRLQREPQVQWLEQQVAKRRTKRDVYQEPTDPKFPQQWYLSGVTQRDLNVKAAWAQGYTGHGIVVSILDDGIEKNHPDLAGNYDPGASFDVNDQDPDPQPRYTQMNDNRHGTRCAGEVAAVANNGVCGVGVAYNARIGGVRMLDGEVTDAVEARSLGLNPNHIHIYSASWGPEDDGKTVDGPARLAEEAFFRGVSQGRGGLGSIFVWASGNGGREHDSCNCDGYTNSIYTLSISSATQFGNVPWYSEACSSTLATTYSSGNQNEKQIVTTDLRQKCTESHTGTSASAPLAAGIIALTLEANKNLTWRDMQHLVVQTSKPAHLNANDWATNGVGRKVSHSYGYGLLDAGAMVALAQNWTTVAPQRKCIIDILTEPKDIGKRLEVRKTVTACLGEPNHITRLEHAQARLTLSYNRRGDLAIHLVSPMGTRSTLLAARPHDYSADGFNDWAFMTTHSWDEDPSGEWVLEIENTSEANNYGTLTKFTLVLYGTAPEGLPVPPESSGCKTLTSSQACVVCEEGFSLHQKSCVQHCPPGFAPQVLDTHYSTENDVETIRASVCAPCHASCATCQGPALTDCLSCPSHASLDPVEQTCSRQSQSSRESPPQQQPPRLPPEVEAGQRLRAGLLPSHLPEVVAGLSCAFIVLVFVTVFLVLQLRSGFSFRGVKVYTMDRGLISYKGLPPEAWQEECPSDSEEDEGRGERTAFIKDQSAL
Sequence,furin cleavage Z-score (7.5 min),furin cleavage Z-score (15 min),furin cleavage Z-score (30 min)
CAVTPCSGSWAGNASASA [HC1830],-0.794 (inactive),-0.739 (inactive),-0.453 (inactive)
CAEKAVERRSAGNASASA [FS-1191],0.591 (inactive),2.02,0.505 (inactive)
CATAQRHRRYAGNASASA [FS-628],8.01 (active),10.1 (active),9.56 (active)
CAAKAKRRRSAGNASASA [FS-744],10.8 (active),11.8 (active),8.83 (active)
CAKDSRFFRYAGNASASA [FS-808],0.318 (inactive),-0.509 (inactive),1.08
CAGNITRVESAGNASASA [HC1280],-0.34 (inactive),-0.548 (inactive),1.72
CAYVSRLRRVAGNASASA [FS-1441],4.8 (active),5.42 (active),4.8 (active)
CARFARLRRVAGNASASA [FS-853],4.92 (active),7.36 (active),5.85 (active)
CAPEARLRRVAGNASASA [FS-839],0.0356 (inactive),3.09,2.39
CALVCCSMSYAGNASASA [HC1985],-0.475 (inactive),-0.242 (inactive),0.0858 (inactive)
CAHGPTPLLYAGNASASA [HC970],-1.77 (inactive),-1.23 (inactive),-0.927 (inactive)
CAAACRAAGLAGNASASA [HC1521],-0.658 (inactive),-1.9 (inactive),-0.337 (inactive)
CARGKREAGLAGNASASA [FS-1950],10.7 (active),12 (active),9.85 (active)
CARGKRFRPRAGNASASA [FS-2209],-0.464 (inactive),0.0565 (inactive),0.308 (inactive)
CARFKKNAGLAGNASASA [FS-2258],0.96 (inactive),-0.927 (inactive),0.128 (inactive)
CARGKRELRMAGNASASA [FS-2933],7.15 (active),8.97 (active),10 (active)
CADVKFPGGGAGNASASA [HC171],-0.433 (inactive),-1.81 (inactive),-2.39 (inactive)
CACLVDYPYRAGNASASA [HC464],-1.54 (inactive),-2.22 (inactive),0.308 (inactive)
CAPCRRKPRDAGNASASA [FS-838],14.7 (active),14.2 (active),11.5 (active)
CAQKGRKPRDAGNASASA [FS-1056],15 (active),14.9 (active),10.2 (active)
CAPPGRMCRVAGNASASA [FS-1549],0.819 (inactive),0.646 (inactive),1.21
CAPKRRKPRVAGNASASA [FS-1242],8.95 (active),11.6 (active),8 (active)

Sequence,furin cleavage Z-score (7.5 min),furin cleavage Z-score (15 min),furin cleavage Z-score (30 min)
CAKMQRAPRDAGNASASA [FS-451],-0.25 (inactive),-0.389 (inactive),-0.0248 (inactive)
CACSRRKPRDAGNASASA [FS-752],11.2 (active),11.6 (active),9.05 (active)
CATRGRQPRVAGNASASA [FS-1575],0.424 (inactive),0.857 (inactive),1.04
CAVVQCSMSYAGNASASA [HC2042],0.93 (inactive),0.804 (inactive),0.223 (inactive)
CASMSYSWTGAGNASASA [HC1371],-1.4 (inactive),-0.78 (inactive),-0.275 (inactive)
CAVVCCSMMYAGNASASA [HC2066],0.37 (inactive),-1.1 (inactive),-0.477 (inactive)
CAEWPCHRPSAGNASASA [HC2328],2.33,0.752 (inactive),0.743 (inactive)
CALRDIWDWIAGNASASA [HC1149],-0.31 (inactive),1.9,1.08
CAMMNWSPTTAGNASASA [HC322],-3.83 (inactive),0.346 (inactive),-1.29 (inactive)
CALDLSGWFTAGNASASA [HC1643],1.07,0.845 (inactive),-0.793 (inactive)
CAQALDCEIYAGNASASA [HC1591],-1.45 (inactive),0.168 (inactive),-0.351 (inactive)
CAKRGREFRIAGNASASA [FS-909],0.58 (inactive),-0.852 (inactive),-0.651 (inactive)
CATKDRKRRSAGNASASA [FS-880],13.4 (active),13.2 (active),8.6 (active)
CAKRGRKRRSAGNASASA [FS-1021],13.5 (active),12.1 (active),11.2 (active)
CATKDNFKRSAGNASASA [FS-727],2.99,1.62,3.93 (active)
CATDDDFERSAGNASASA [FS-629],-0.626 (inactive),-1.72 (inactive),0.0381 (inactive)
CATKADKRRSAGNASASA [FS-1093],1.16,-0.227 (inactive),0.33 (inactive)
CARVTRYSNIAGNASASA [FS-2198],-0.808 (inactive),-0.0709 (inactive),0.615 (inactive)
CAEMVVCCSMAGNASASA [HC2126],-1.21 (inactive),-1.21 (inactive),0.778 (inactive)
CATTPGSGSWAGNASASA [HC42],-0.496 (inactive),-0.533 (inactive),-0.629 (inactive)
CADDVVCCSMAGNASASA [HC2111],-0.752 (inactive),0.00684 (inactive),-0.0395 (inactive)
